Reference: PubChem BioAssay AID1159580 (chemical genetic matrix, 2015)
Screen size: about 5,500 compounds; about 2,000 (36%) were called active. About 18% were inconclusive and are not listed. No stated cut-off is given here; in the data, active means normalized growth mostly below about 0.91 (no sharp cut-off); inconclusive means no clear call, values can overlap the other calls; inactive means mostly above about 0.92. The list shows a part of the results.

Assay: chemical genetic growth profiling, strain panel (AID 1159580);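 further: tested at 20 µM; growth read once vehicle control cultures reached saturation at 30 °C; 1 = growth at the plate median or of vehicle wells; lower values mean less growth of the strain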
Settings: growth OD

Measured: normalized growth

Cc1cccc(Nc2ccccc2C(=O)O)c1C
active: S. cerevisiae deletion strains, locus YKL009W, strain mrt4, active compounds read low 0.874 | S. cerevisiae deletion strains, locus YKL190W, strain CNB1, active compounds read low 0.908 | S. cerevisiae deletion strains, locus YKR001C, strain vps1, active compounds read low 0.676 | S. cerevisiae deletion strains, locus YKR026C, strain gcn3, active compounds read low 0.877 | S. cerevisiae deletion strains, locus YKR091W, strain srl3, active compounds read low 0.909 | S. cerevisiae deletion strains, locus YLL041C, strain sdh2, active compounds read low 0.901 | S. cerevisiae deletion strains, locus YLR039C, strain RIC1, active compounds read low 0.597 | S. cerevisiae deletion strains, locus YLR102C, strain apc9, active compounds read low 0.876 | S. cerevisiae deletion strains, locus YLR262C, strain YPT6 (second series), active compounds read low 0.749 | S. cerevisiae deletion strains, locus YLR268W, strain sec22, active compounds read low 0.869 | S. cerevisiae deletion strains, locus YLR330W, strain CHS5, active compounds read low 0.87 | S. cerevisiae deletion strains, locus YLR342W, strain FKS1 (second series), active compounds read low 0.756 | S. cerevisiae deletion strains, locus YLR342W, strain FKS1, active compounds read low 0.897 | S. cerevisiae deletion strains, locus YLR371W, strain rom2, active compounds read low 0.858 | S. cerevisiae deletion strains, locus YLR384C, strain iki3, active compounds read low 0.894 | S. cerevisiae deletion strains, locus YLR418C, strain cdc73, active compounds read low 0.775 | S. cerevisiae deletion strains, locus YML016C, strain PPZ1, active compounds read low 0.886 | S. cerevisiae deletion strains, locus YML032C, strain rad52, active compounds read low 0.891 | S. cerevisiae deletion strains, locus YML124C, strain tub3, active compounds read low 0.843 | S. cerevisiae deletion strains, locus YMR078C, strain ctf18, active compounds read low 0.838 | S. cerevisiae deletion strains, locus YMR129W, active compounds read low 0.908 | S. cerevisiae deletion strains, locus YMR223W, strain ubp8, active compounds read low 0.869 | S. cerevisiae deletion strains, locus YMR231W, strain pep5, active compounds read low 0.9 | S. cerevisiae deletion strains, locus YNL071W, strain lat1, active compounds read low 0.897 | S. cerevisiae deletion strains, locus YNL183C, strain NPR1, active compounds read low 0.805 | S. cerevisiae deletion strains, locus YNL298W, strain CLA4, active compounds read low 0.844 | S. cerevisiae deletion strains, locus YNL307C, strain MCK1, active compounds read low 0.626 | S. cerevisiae deletion strains, locus YNL322C, strain KRE1 (second series), active compounds read low 0.898 | S. cerevisiae deletion strains, locus YNL322C, strain KRE1, active compounds read low 0.912 | S. cerevisiae deletion strains, locus YNR049C, strain mso1, active compounds read low 0.912 | S. cerevisiae deletion strains, locus YNR052C, strain pop2, active compounds read low 0.878 | S. cerevisiae deletion strains, locus YOL147C, strain pex11, active compounds read low 0.87 | S. cerevisiae deletion strains, locus YOR069W, strain VPS5, active compounds read low 0.893 | S. cerevisiae deletion strains, locus YOR144C, strain elg1, active compounds read low 0.86 | S. cerevisiae deletion strains, locus YOR184W, strain ser1, active compounds read low 0.724 | S. cerevisiae deletion strains, locus YOR265W, strain rbl2, active compounds read low 0.908 | S. cerevisiae deletion strains, locus YOR316C, strain cot1, active compounds read low 0.874 | S. cerevisiae deletion strains, locus YPL051W, strain arl3, active compounds read low 0.906 | S. cerevisiae deletion strains, locus YPL240C, strain hsp82, active compounds read low 0.915 | S. cerevisiae deletion strains, locus YPL241C, strain CIN2, active compounds read low 0.902 | S. cerevisiae deletion strains, locus YPR119W, strain clb2, active compounds read low 0.856 | S. cerevisiae deletion strains, locus YPR163C, strain tif3, active compounds read low 0.893 | S. cerevisiae deletion strains, locus YPR167C, strain met16, active compounds read low 0.87
inactive: S. cerevisiae deletion strains, locus YJR075W, strain HOC1, active compounds read low 0.937 | S. cerevisiae deletion strains, locus YKL068W, active compounds read low 0.985 | S. cerevisiae deletion strains, locus YKL085W, strain MDH1 (second series), active compounds read low 0.972 | S. cerevisiae deletion strains, locus YKL085W, strain MDH1, active compounds read low 0.972 | S. cerevisiae deletion strains, locus YKL160W, strain elf1, active compounds read low 0.921 | S. cerevisiae deletion strains, locus YLL001W, strain dnm1, active compounds read low 0.914 | S. cerevisiae deletion strains, locus YLL026W, active compounds read low 0.952 | S. cerevisiae deletion strains, locus YLR027C, strain aat2, active compounds read low 0.936 | S. cerevisiae deletion strains, locus YLR058C, strain SHM2, active compounds read low 0.906 | S. cerevisiae deletion strains, locus YLR113W, strain HOG1, active compounds read low 0.903 | S. cerevisiae deletion strains, locus YLR221C, strain rsa3, active compounds read low 0.925 | S. cerevisiae deletion strains, locus YLR258W, strain gsy2, active compounds read low 0.924 | S. cerevisiae deletion strains, locus YLR262C, strain YPT6, active compounds read low 0.683 | S. cerevisiae deletion strains, locus YLR320W, strain mms22, active compounds read low 0.894 | S. cerevisiae deletion strains, locus YLR357W, strain rsc2, active compounds read low 0.979 | S. cerevisiae deletion strains, locus YLR370C, strain arc18, active compounds read low 0.913 | S. cerevisiae deletion strains, locus YML120C, strain ndi1, active compounds read low 0.922 | S. cerevisiae deletion strains, locus YMR058W, strain fet3, active compounds read low 0.918 | S. cerevisiae deletion strains, locus YMR125W, strain sto1, active compounds read low 0.955 | S. cerevisiae deletion strains, locus YMR205C, strain PFK2, active compounds read low 0.919 | S. cerevisiae deletion strains, locus YMR263W, strain SAP30, active compounds read low 0.891 | S. cerevisiae deletion strains, locus YMR307W, strain GAS1, active compounds read low 0.672 | S. cerevisiae deletion strains, locus YNL067W, strain RPL9B, active compounds read low 0.926 | S. cerevisiae deletion strains, locus YNL128W, strain TEP1, active compounds read low 0.988 | S. cerevisiae deletion strains, locus YNL153C, strain GIM3, active compounds read low 0.933 | S. cerevisiae deletion strains, locus YNL209W, strain ssb2, active compounds read low 0.939 | S. cerevisiae deletion strains, locus YNL233W, strain BNI4, active compounds read low 0.927 | S. cerevisiae deletion strains, locus YNL248C, strain rpa49, active compounds read low 0.971 | S. cerevisiae deletion strains, locus YNL250W, strain rad50, active compounds read low 0.988 | S. cerevisiae deletion strains, locus YNL271C, strain bni1, active compounds read low 0.941 | S. cerevisiae deletion strains, locus YOL006C, strain TOP1, active compounds read low 0.884 | S. cerevisiae deletion strains, locus YOL012C, strain htz1 1.12 | S. cerevisiae deletion strains, locus YOR001W, strain rrp6, active compounds read low 0.938 | S. cerevisiae deletion strains, locus YOR061W, strain CKA2, active compounds read low 0.894 | S. cerevisiae deletion strains, locus YOR070C, strain gyp1, active compounds read low 0.928 | S. cerevisiae deletion strains, locus YOR080W, strain dia2, active compounds read low 0.941 | S. cerevisiae deletion strains, locus YOR083W, strain WHI5, active compounds read low 0.921 | S. cerevisiae deletion strains, locus YOR106W, strain vam3, active compounds read low 0.94 | S. cerevisiae deletion strains, locus YOR136W, strain idh2, active compounds read low 0.958 | S. cerevisiae deletion strains, locus YOR231W, strain MKK1, active compounds read low 0.919 | S. cerevisiae deletion strains, locus YOR270C, strain vph1, active compounds read low 0.868 | S. cerevisiae deletion strains, locus YOR290C, strain snf2, active compounds read low 0.919 | S. cerevisiae deletion strains, locus YPL055C, strain LGE1, active compounds read low 0.881 | S. cerevisiae deletion strains, locus YPL078C, strain atp4, active compounds read low 0.893 | S. cerevisiae deletion strains, locus YPL106C, strain sse1, active compounds read low 1.05 | S. cerevisiae deletion strains, locus YPL256C, strain CLN2, active compounds read low 0.874 | S. cerevisiae deletion strains, locus YPR141C, strain kar3, active compounds read low 0.981 | S. cerevisiae deletion strains, strain wtn01, active compounds read low 0.911 | S. cerevisiae strains, strain wild type, active compounds read low 0.937
